MazEF act: MazEF (E. coli) toxin RNase activation; P0AE70; FAM/BHQ RNA-DNA oligo cleavage fluorescence, 5 h; activation, % at 20 µM; 350,000 compounds, 0.32% hits; AID 504720; in the data active = activation above about 50%
FadD28 binding: inhibitors of Mycobacterium tuberculosis FadD28 bisubstrate binding; 360,000 compounds, 0.22% hits; FadD28 bisubstrate probe binding, fluorescence polarization; inhibition, % at 12.5 µM; AID 588549; in the data active = inhibition above about 8.5%, passing the limit was not always enough
TcdB inh: blocks C. difficile toxin B glycohydrolase activity; TcdB glycohydrolase enzymatic assay, plate reader; inhibition, % at 9.99 µM; AID 652162; 350,000 compounds, 0.24% hits; in the data active = inhibition above about 10%
Target sequence (P18177 whole entry, looked up): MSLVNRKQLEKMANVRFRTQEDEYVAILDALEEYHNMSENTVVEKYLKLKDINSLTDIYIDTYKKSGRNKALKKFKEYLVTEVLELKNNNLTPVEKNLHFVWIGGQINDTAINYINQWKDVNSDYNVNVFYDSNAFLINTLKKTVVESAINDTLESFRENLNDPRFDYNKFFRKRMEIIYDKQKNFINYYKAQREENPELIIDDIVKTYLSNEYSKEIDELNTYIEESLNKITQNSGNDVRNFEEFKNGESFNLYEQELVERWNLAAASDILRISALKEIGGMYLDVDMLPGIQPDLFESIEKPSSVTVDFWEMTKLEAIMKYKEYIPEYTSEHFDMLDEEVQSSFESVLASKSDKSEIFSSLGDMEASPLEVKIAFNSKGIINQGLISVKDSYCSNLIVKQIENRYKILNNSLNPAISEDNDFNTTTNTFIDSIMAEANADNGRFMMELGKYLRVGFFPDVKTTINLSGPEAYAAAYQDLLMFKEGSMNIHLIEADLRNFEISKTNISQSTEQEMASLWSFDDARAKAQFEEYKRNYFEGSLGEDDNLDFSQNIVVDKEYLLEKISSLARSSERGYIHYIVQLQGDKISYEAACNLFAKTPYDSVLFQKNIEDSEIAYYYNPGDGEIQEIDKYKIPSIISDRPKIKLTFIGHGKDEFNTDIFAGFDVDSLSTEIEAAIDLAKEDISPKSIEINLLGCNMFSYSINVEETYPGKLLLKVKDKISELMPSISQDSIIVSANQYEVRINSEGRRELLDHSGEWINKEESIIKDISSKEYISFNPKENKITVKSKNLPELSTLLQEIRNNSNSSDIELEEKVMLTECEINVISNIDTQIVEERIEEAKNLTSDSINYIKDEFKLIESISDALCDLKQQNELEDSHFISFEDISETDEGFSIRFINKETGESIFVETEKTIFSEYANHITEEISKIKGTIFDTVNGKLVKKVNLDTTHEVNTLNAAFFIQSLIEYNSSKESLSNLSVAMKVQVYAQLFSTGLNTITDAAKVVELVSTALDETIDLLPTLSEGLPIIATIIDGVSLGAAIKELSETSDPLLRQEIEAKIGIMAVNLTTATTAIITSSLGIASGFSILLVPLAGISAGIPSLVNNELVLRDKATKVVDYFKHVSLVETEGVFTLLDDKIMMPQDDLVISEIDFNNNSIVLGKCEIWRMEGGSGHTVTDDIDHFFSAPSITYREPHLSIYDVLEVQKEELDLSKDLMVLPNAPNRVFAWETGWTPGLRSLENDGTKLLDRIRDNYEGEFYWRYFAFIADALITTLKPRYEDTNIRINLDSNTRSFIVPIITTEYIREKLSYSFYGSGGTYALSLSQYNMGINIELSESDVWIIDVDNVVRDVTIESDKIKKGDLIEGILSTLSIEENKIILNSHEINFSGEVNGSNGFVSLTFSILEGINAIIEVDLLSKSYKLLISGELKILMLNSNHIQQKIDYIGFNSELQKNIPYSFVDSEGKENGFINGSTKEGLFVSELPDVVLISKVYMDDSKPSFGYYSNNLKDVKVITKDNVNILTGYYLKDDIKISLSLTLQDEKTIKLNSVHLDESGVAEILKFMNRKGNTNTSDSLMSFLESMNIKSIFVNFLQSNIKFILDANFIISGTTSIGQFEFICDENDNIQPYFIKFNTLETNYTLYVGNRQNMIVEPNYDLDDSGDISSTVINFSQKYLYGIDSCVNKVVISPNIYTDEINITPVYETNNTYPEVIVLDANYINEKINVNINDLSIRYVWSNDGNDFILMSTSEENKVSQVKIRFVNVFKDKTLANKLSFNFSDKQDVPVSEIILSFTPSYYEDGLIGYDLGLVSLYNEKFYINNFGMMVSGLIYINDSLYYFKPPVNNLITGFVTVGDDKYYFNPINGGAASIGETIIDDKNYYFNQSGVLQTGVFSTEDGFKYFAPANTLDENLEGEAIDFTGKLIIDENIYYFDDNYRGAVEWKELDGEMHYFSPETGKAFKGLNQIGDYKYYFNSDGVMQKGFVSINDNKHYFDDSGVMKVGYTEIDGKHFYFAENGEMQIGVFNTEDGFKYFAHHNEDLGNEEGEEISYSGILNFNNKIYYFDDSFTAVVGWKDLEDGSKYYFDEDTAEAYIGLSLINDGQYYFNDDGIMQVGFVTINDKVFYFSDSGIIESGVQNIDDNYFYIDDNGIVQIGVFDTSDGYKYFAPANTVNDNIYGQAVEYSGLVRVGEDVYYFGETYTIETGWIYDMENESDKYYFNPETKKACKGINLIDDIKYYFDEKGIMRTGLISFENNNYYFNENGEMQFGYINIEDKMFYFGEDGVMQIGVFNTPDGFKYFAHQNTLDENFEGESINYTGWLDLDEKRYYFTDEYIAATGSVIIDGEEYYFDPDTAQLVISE
BioA inh: blocks M. tuberculosis BioA enzyme activity; purified M. tuberculosis BioA enzyme, plate reader; inhibition, % at 9.99 µM; 360,000 compounds, 0.096% hits; in the data active = inhibition above about 40%
VHR inh abs: DUSP3 (human) phosphatase inhibition; recombinant VHR phosphatase, pNPP absorbance; P51452; 290,000 compounds, 0.52% hits; inhibition, % at 13.3 µM; in the data active = inhibition above about 50%
Yp Topo-I inh: blocks Yersinia pestis topoisomerase I activity. Y. pestis Topo-I cleavage product accumulation, plate reader. activity, % at 10 µM. 360,000 compounds, 0.064% hits. AID 504884; in the data active = activity above about 50%, passing the limit was not always enough
Starred values were filed as active, the others as inactive. Hits are enriched below; roughly 1% of the tested compounds scored in any of these assays.

For O=C(C[C@@H]1CC[C@H](NC(=O)Nc2ccccc2F)[C@@H](CO)O1)NCc1ccc(-c2ccccc2)cc1 the results were TcdB inh 0.1.
O=C(Nc1ccc(N2CCOCC2)c(Cl)c1)c1ccc2c(c1)OCCO2 was read as MazEF act 6.7, FadD28 binding 0.6, TcdB inh 21.0*, BioA inh -0.8, VHR inh abs -4.8 and Yp Topo-I inh 6.7.
`O=C(N/N=C/c1cccc(OC(=O)c2ccc3c(c2)OCO3)c1)c1cncc(Br)c1` gave MazEF act 4.9, FadD28 binding -1.7, BioA inh 0.6, VHR inh abs 37.3 and Yp Topo-I inh 5.0.
O=C(NCCN1CCCCCC1)C1CCN(S(=O)(=O)N2CCOCC2)CC1 was read as MazEF act 2.4, FadD28 binding -0.8, BioA inh -3.5, VHR inh abs 19.9 and Yp Topo-I inh -4.7.
Screening Cc1cccc(NC(=O)CN2C(=O)N/C(=C/c3ccc(C)o3)C2=O)c1 returned MazEF act 9.0, FadD28 binding 2.8, BioA inh -1.0, VHR inh abs 25.2 and Yp Topo-I inh -4.3.
Cc1ccc(C(=O)NNC(=O)c2ccc(S(=O)(=O)N3CCCCC3)cc2)cc1 was read as MazEF act -14.0, FadD28 binding -1.4, TcdB inh 1.3, BioA inh -0.2 and Yp Topo-I inh 1.7.
For CC(=O)C1=C(c2cccc([N+](=O)[O-])c2)N(C(C)=O)n2c(C)nnc2S1 the results were MazEF act 51.6*, FadD28 binding -2.7, TcdB inh -1.9, VHR inh abs 16.5 and Yp Topo-I inh 7.1.
For O=C(c1ccc(OC2CCN(CCc3ccccc3)CC2)cc1)N1CCC(CO)CC1 the results were MazEF act -2.0, FadD28 binding 0.5, TcdB inh 0.0, BioA inh -5.0, VHR inh abs 51.3* and Yp Topo-I inh 4.3.
For C[C@H]1CN([C@@H](C)CO)C(=O)Cc2cc(NC(=O)C3CCCCC3)ccc2O[C@H]1CN(C)S(=O)(=O)c1ccccc1 the results were TcdB inh 1.2 and BioA inh 0.5.
Screening COc1ccc(S(=O)(=O)Nc2cccc3c2O[C@H](CN(C)C(=O)NC(C)C)[C@@H](C)CN([C@@H](C)CO)C3=O)cc1 returned TcdB inh 1.6 and BioA inh 0.4.
COc1ccc(/C=C2\SC(=S)N(CCCCCC(=O)Nc3cc(C)on3)C2=O)cc1OC was read as MazEF act 8.2, FadD28 binding -1.1, TcdB inh 0.4, BioA inh -1.3, VHR inh abs 4.4 and Yp Topo-I inh 1.2.
`Cc1ccc2ccc[n+](Cc3ccccc3)c2c1` gave MazEF act 14.2, FadD28 binding -3.7, TcdB inh 10.9*, BioA inh -0.7 and Yp Topo-I inh 7.1.
COC(=O)[C@@H]1[C@@H](CO)[C@@H]2Cn3c(ccc(C4=CCCCC4)c3=O)[C@@H]2N1CC1CCCCC1 was read as BioA inh 3.1.
`Nc1nc(N2CCCCC2)nc(N2CCCCC2)n1` gave MazEF act 3.9, FadD28 binding -3.4, BioA inh -0.3, VHR inh abs 51.6* and Yp Topo-I inh 2.1.
For CCCn1c(SCC(=O)NC2CCCCC2)nnc1-c1ccco1 the results were MazEF act 5.5, FadD28 binding -4.1, TcdB inh 0.3, BioA inh -0.7, VHR inh abs 57.6* and Yp Topo-I inh 0.2.
For COc1ccc(CN2CCC(Oc3ccc(C(=O)NCc4ccccn4)cc3)CC2)c(F)c1 the results were MazEF act -1.5, FadD28 binding -1.2, TcdB inh 1.2, BioA inh 2.0, VHR inh abs 57.1* and Yp Topo-I inh 26.6.
Screening Cc1ccccc1NCC(=O)c1ccc(Br)cc1 returned MazEF act 10.3, FadD28 binding -2.7, TcdB inh 3.1, BioA inh -2.3, VHR inh abs -1.0 and Yp Topo-I inh 176.3*.
Screening C=CCOc1ccc(C(c2c(C(=O)O)[nH]c3ccccc23)c2c(C(=O)O)[nH]c3ccccc23)cc1 returned MazEF act -16.6, FadD28 binding 40.2*, TcdB inh 0.1, BioA inh 2.9, VHR inh abs 5.9 and Yp Topo-I inh 10.0.
Screening CCCCNC(=O)c1cc(C)nc2ccccc12 returned MazEF act 4.0, FadD28 binding -1.1, TcdB inh -0.2, BioA inh -3.0, VHR inh abs 2.6 and Yp Topo-I inh -5.9.
`CO[C@H]1CN(C)C(=O)c2cc(NC(=O)c3nc4ccccc4s3)ccc2OC[C@H](C)N(Cc2cncnc2)C[C@@H]1C` gave BioA inh -1.1.
`Clc1ccc(/C=C/c2nc3ccccc3[nH]2)cc1` gave MazEF act 67.5*, FadD28 binding -9.8, BioA inh -0.1, VHR inh abs 24.7 and Yp Topo-I inh 8.2.
Screening O=C(C[C@H]1C/C=C\CC[C@H](Cc2ccc(F)cc2)C(=O)O[C@@H](c2ccccc2)CNC1=O)N[C@@H](CO)Cc1ccccc1 returned MazEF act 25.4, FadD28 binding -5.8, TcdB inh 0.9, BioA inh -1.4 and Yp Topo-I inh 88.7*.
CC(=O)N1CCC2(CC1)C(C#N)=C(N)OC1=C2C(=O)CC(C)(C)C1 was read as MazEF act -5.5, FadD28 binding -4.0, VHR inh abs 23.2 and Yp Topo-I inh -3.1.
Screening CCCN1C[C@@H](C)[C@@H](OC)CN(C)C(=O)c2ccc(NC(=O)c3cccc(OC)c3)cc2OC[C@H]1C returned TcdB inh 1.0 and BioA inh -1.0.
CC[n+]1ccc(/C=C/c2ccc(N(C)C)cc2)c2ccccc21 was read as MazEF act 0.6, FadD28 binding 0.6, TcdB inh 15.0*, VHR inh abs 15.8 and Yp Topo-I inh -38.0.
For CCCn1c2ccccc2c2cn[nH]c(=O)c21 the results were MazEF act 8.2, FadD28 binding 1.2, TcdB inh 1.1, BioA inh -0.1, VHR inh abs 58.8* and Yp Topo-I inh 4.8.
`O=C(c1ccccc1F)N1C[C@@H]2O[C@H](CNS(=O)(=O)c3ccccc3)CC[C@@H]21` gave TcdB inh 0.9.
For CC(C)CCOc1ccc(/C=C2\CCn3c2nc2cc(C(=O)O)ccc2c3=O)cc1 the results were MazEF act -20.9, FadD28 binding -9.8, TcdB inh 1.4, VHR inh abs 56.3* and Yp Topo-I inh -12.1.
CCCC(=O)Nc1ccc2c(c1)OC[C@@H](C)N(C(=O)c1ccncc1)C[C@@H](C)[C@H](OC)CN(C)C2=O was read as TcdB inh 1.4 and BioA inh -0.9.
CC1(C)Cc2c(sc3ncn4nnnc4c23)CO1 was read as VHR inh abs 51.7*.
Screening C/C=C/c1ccc([C@@H]2[C@@H](CO)N(C(C)=O)C23CN(C(=O)NC2CCCC2)C3)cc1 returned TcdB inh 0.1.
CCCNC(=O)N[C@H]1CC[C@@H](CCNS(=O)(=O)c2cccc(F)c2)O[C@@H]1CO was read as TcdB inh -0.8 and BioA inh 5.3.
For CCC(CC)c1nnc(NC(=O)c2c(-c3ccccc3)noc2C)s1 the results were MazEF act 12.4, FadD28 binding 1.8, TcdB inh -1.3, BioA inh -1.6, VHR inh abs 50.0* and Yp Topo-I inh -6.0.
